Source: the OligoGym collection
Note: reference of the scale not given here.

These sequences were tested against MAGEA2B (assay: pooled miR-30 sensor sort-seq; sequence = guide strand). Settings: shRNA.
TTAGTGTATGGTGCAGGACTTT was tested, and the sensor-assay potency score (higher = more potent) was -1.05. In the case of ATTTCTGAGGACACTCTCCAGC, the sensor-assay potency score (higher = more potent) is reported as -1.24. Work on TCCAGGTCGGGAAACATTCTTG yielded a sensor-assay potency score (higher = more potent) of -1.23. AAATGTGAGGTTCTCCACCGAT was tested, and the sensor-assay potency score (higher = more potent) was -0.397. TCTGAGGACACTCTCCAGCATT showed a sensor-assay potency score (higher = more potent) of -1.1. With TAGTGTATGGTGCAGGACTTTC the sensor-assay potency score (higher = more potent) was -1.11. ACCAACTCAACCATCTTCCTAC showed a sensor-assay potency score (higher = more potent) of -1.03. For TCTTCCTACTGATTGCTGCTTG, the sensor-assay potency score (higher = more potent) was -0.703. AAAATGAACCAACTCAACCATC was tested, and the sensor-assay potency score (higher = more potent) was -1.2.

These sequences were tested against MAGEA8 in the same assay as above. Settings: shRNA.
TTCTTTATGTCTTTATCTCATG was tested, and the sensor-assay potency score (higher = more potent) was -1.14. In the case of TTCTCATCAAGTGCTTCCCGGA, the sensor-assay potency score (higher = more potent) is reported as -0.615. ATCAATGCCAAAGATCACCTGC gave a sensor-assay potency score (higher = more potent) of 0.274. Work on TTTATGTCTTTATCTCATGTAT yielded a sensor-assay potency score (higher = more potent) of -0.397. With TAATCCTCTGCTCTTGTAGTGT the sensor-assay potency score (higher = more potent) was -0.188. For TAGAGGAGGAGGATGCAGCCTT, the sensor-assay potency score (higher = more potent) was -0.332. For TTTGATGACACTCTCAAGCATT, the sensor-assay potency score (higher = more potent) was -0.926. TTTCTCATCAAGTGCTTCCCGG showed a sensor-assay potency score (higher = more potent) of -0.5. Work on TGTGGGAATCTGCACATCCATA yielded a sensor-assay potency score (higher = more potent) of -1.63. TTCCTCAGCCTTGTAGCGCTGA gave a sensor-assay potency score (higher = more potent) of 0.23. TAGCGCACAGGATCACTGCCGG showed a sensor-assay potency score (higher = more potent) of -0.803.
